Results on eight compounds are retold here after PubChem BioAssay (NCI).

About 83,000 compounds went through this panel and 20% of them were active in at least one assay; those are over-represented in the sample as a whole.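 Step 1: grow cells in 96-well plates. Step 2: add test compound at a single concentration. Step 3: incubate 48 h. Step 4: record percent growth.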 Unmarked numbers belong to inactive results. The source made the active and inactive calls. Rule for the calls: active = growth percent below 10; inactive = the rest.

Among the test systems are HCT-15 colon; HT29 colon; SNB-75 CNS; SNB-19 CNS; U251 CNS; PC-3 prostate; SK-MEL-5 melanoma; UACC-62 melanoma; LOX IMVI melanoma; SK-MEL-28 melanoma; SK-MEL-2 melanoma; EKVX NSCLC; SN12C renal; UO-31 renal; TK-10 renal; ACHN renal; CAKI-1 renal; A498 renal; CCRF-CEM leukemia; MOLT-4 leukemia.
Holding throughout (experiment): NCI-60 one-dose screen, 48 h (100 = growth as untreated, 0 = no growth, -100 = all killed)
Common to all, as to conditions: 10 µM unless noted

Consider `CC(C)(C)c1cc(NC(=O)Nc2ccc(-c3cn4c5c(sc4n3)CCc3cn(CCCN4CCCCC4)cc3-5)cc2)no1`, for which the growth was -82.7% (active) with HCT-15 colon; -50.7% (active) in the test with HT29 colon; 39.5% in the test with SNB-75 CNS; -83.5% (active) in the test with SNB-19 CNS; -86.3% (active) with U251 CNS; -74.8% (active) in the test on PC-3 prostate. Besides, the growth in the test on SK-MEL-5 melanoma is -51.9% (active); in the test with UACC-62 melanoma, 98%; in the test with LOX IMVI melanoma, -96.2% (active); with SK-MEL-28 melanoma it was -89.8% (active); in the test with SK-MEL-2 melanoma it was 108%; in the test on EKVX NSCLC, -80.5% (active). Besides, the growth was -86.3% (active) with SN12C renal; -70.3% (active) in the test on UO-31 renal; -89.3% (active) with TK-10 renal; -99.7% (active) in the test on ACHN renal; -97.2% (active) in the test with CAKI-1 renal; 74.5% in the test on A498 renal. In addition, the growth was 3.37% (active) with CCRF-CEM leukemia and -10.9% (active) in the test with MOLT-4 leukemia.
Turning to `COc1ccc(/C=N/N=C(/c2ccccc2)c2ccc3nc(-c4ccc(Cl)cc4)[nH]c3c2)cc1`, the growth was 59.7% in the test on HCT-15 colon; 65.7% in the test on HT29 colon; 106% in the test on SNB-75 CNS; 84.2% in the test with SNB-19 CNS; 79.4% in the test with U251 CNS; 54.7% in the test on PC-3 prostate. In addition, the growth in the test on SK-MEL-5 melanoma is 81%; in the test with UACC-62 melanoma, 91.9%; in the test on LOX IMVI melanoma, 77.6%; in the test with SK-MEL-28 melanoma, 88.4%; in the test on SK-MEL-2 melanoma, 89.1%; in the test on EKVX NSCLC, 91.9%. The growth was 85.4% with SN12C renal; 78.7% in the test on UO-31 renal; 81.9% in the test with TK-10 renal; 87.5% in the test with ACHN renal; 72.4% in the test with CAKI-1 renal; 59.8% in the test on A498 renal. The growth in the test on CCRF-CEM leukemia was 68.1%; in the test with MOLT-4 leukemia it was 53.2%.
As to `C=C1CCc2nc(SCC(=O)O)ccc2N1`, the growth in the test on HCT-15 colon was 99.1%; with HT29 colon it was 109%; with SNB-75 CNS it was 85.1%; in the test with SNB-19 CNS it was 92.7%; with U251 CNS, 112%; in the test with PC-3 prostate, 104%. Further, the growth was 101% in the test with SK-MEL-5 melanoma; 93.2% in the test with UACC-62 melanoma; 96.9% in the test with LOX IMVI melanoma; 106% in the test on SK-MEL-28 melanoma; 104% in the test on SK-MEL-2 melanoma; 101% with EKVX NSCLC. Also, the growth in the test with SN12C renal was 97.1%; in the test with UO-31 renal, 91.1%; with TK-10 renal it was 100%; in the test on ACHN renal, 102%; in the test with CAKI-1 renal, 97.3%; in the test with A498 renal, 85.7%. Besides, the growth with CCRF-CEM leukemia is 96.9%; in the test with MOLT-4 leukemia, 97.5%.
Take `Cc1[nH]c(C(=O)Nc2ccccc2OCc2cccc(C(=O)NC3CCCNC3)c2)c(Cl)c1Cl` (stereo not given): the growth is -84.2% (active) in the test with HCT-15 colon; -58.9% (active) in the test on HT29 colon; 84.1% with SNB-75 CNS; -80.4% (active) in the test on SNB-19 CNS; -57.6% (active) in the test with U251 CNS; -82.2% (active) in the test with PC-3 prostate. For the same compound, the growth in the test with SK-MEL-5 melanoma was -22.9% (active); with UACC-62 melanoma, -84.4% (active); with LOX IMVI melanoma it was -89.8% (active); in the test on SK-MEL-28 melanoma it was -84.9% (active); in the test with SK-MEL-2 melanoma it was 102%; in the test on EKVX NSCLC it was -80.4% (active). Besides, the growth with SN12C renal is -72.9% (active); in the test on UO-31 renal it was -13% (active); in the test with TK-10 renal it was -75% (active); with ACHN renal, -86.8% (active); in the test on CAKI-1 renal it was -91.3% (active); with A498 renal, 66.2%. Moreover, the growth was 2.33% (active) in the test on CCRF-CEM leukemia and -25.3% (active) in the test on MOLT-4 leukemia.
On to `C#CCN(C)CCCOc1ccc(NCc2ccc(C(=O)NO)cc2)cc1Cl`, for which the growth in the test with HCT-15 colon was 20%; in the test with HT29 colon, 16.2%; with SNB-75 CNS, 10.4%; in the test on SNB-19 CNS, 35.2%; in the test with U251 CNS it was 20%; in the test on PC-3 prostate, 29.4%. In addition, the growth is 9.67% (active) with SK-MEL-5 melanoma; -6.34% (active) with UACC-62 melanoma; 10.6% in the test on LOX IMVI melanoma; 24% in the test on SK-MEL-28 melanoma; 15% in the test on SK-MEL-2 melanoma; 35.5% in the test with EKVX NSCLC. The growth in the test on SN12C renal is 37.8%; with UO-31 renal, -13.7% (active); in the test with TK-10 renal it was -3.24% (active); with ACHN renal it was 9.03% (active); in the test on CAKI-1 renal, 8.63% (active); in the test with A498 renal it was -14.9% (active). The growth was 13.7% with CCRF-CEM leukemia and 17.3% in the test on MOLT-4 leukemia.
As to `CC(C)(C)OC(=O)NCc1ccc(CNc2c([N+](=O)[O-])cnc3ccccc23)cc1`, the growth was 74% in the test with HCT-15 colon; 83.8% in the test on HT29 colon; 57.1% in the test with SNB-75 CNS; 70.8% in the test with SNB-19 CNS; 87.4% with U251 CNS; 68.9% with PC-3 prostate. The growth in the test on SK-MEL-5 melanoma is 2.87% (active); in the test with UACC-62 melanoma it was 58.4%; with LOX IMVI melanoma, 35.4%; in the test on SK-MEL-28 melanoma, 89.4%; in the test on SK-MEL-2 melanoma, 29.7%; with EKVX NSCLC, 44.2%. Moreover, the growth in the test on SN12C renal is 75.9%; with UO-31 renal, 50.3%; in the test with TK-10 renal, 80.4%; in the test with ACHN renal, 61.1%; in the test on CAKI-1 renal, 67.1%; in the test on A498 renal, 36.2%. Moreover, the growth with CCRF-CEM leukemia was 59.8%; in the test with MOLT-4 leukemia, 34.4%.
Turning to `C#Cc1nc(/C=C/CCCCCCC(=O)NO)cs1`, the growth in the test with HCT-15 colon was 77%; in the test with HT29 colon, 54.2%; in the test with SNB-75 CNS it was -17.1% (active); in the test on SNB-19 CNS, 86.1%; with U251 CNS, 63.2%; in the test on PC-3 prostate it was 72.8%. Also, the growth in the test on SK-MEL-5 melanoma was 63.2%; in the test with UACC-62 melanoma, 45.8%; in the test with LOX IMVI melanoma, -84.2% (active); in the test on SK-MEL-28 melanoma, 75.4%; in the test on SK-MEL-2 melanoma it was 96.1%; with EKVX NSCLC it was 89.5%. The growth was 90.3% with SN12C renal; -93.1% (active) with UO-31 renal; 31.6% in the test on TK-10 renal; -39.1% (active) with ACHN renal; -11.4% (active) in the test with CAKI-1 renal; 73.9% in the test with A498 renal. The growth with CCRF-CEM leukemia was -39.3% (active); in the test with MOLT-4 leukemia, -14% (active).
On to `CCCCN1C(=O)/C(=c2\sc3n(c2=O)C2C(NN=3)N(CC)C(=O)N2CC)c2cc(C)ccc21` (stereo not given), for which the growth was 86.2% with HCT-15 colon; 102% with HT29 colon; 87.9% in the test with SNB-75 CNS; 93.3% in the test on SNB-19 CNS; 98.3% with U251 CNS; 95.8% in the test on PC-3 prostate. In addition, the growth in the test with SK-MEL-5 melanoma is 92.8%; in the test with UACC-62 melanoma, 71.6%; in the test on LOX IMVI melanoma, 78.8%; with SK-MEL-28 melanoma, 102%; in the test with SK-MEL-2 melanoma it was 113%; in the test on EKVX NSCLC, 85.2%. In addition, the growth was 97.9% in the test with SN12C renal; 75% in the test with UO-31 renal; 117% in the test with TK-10 renal; 95.1% in the test on ACHN renal; 58.1% in the test on CAKI-1 renal; 96% in the test on A498 renal. Besides, the growth was 94.7% in the test on CCRF-CEM leukemia and 91.8% with MOLT-4 leukemia.
